Results on 40 compounds are retold here after PubChem BioAssay (NCI).

This is part of a sample that, as a whole, favours compounds with a hit. Of some 83,000 tested, about 20% had one in any assay.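 Percent growth is the endpoint: 0 to 100 indicates growth inhibition (40 means 60% inhibition), 0 means no net growth, and negative values indicate cell death.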 A number with no mark means an inactive call. Calls of active or inactive are those of the source. How the source made its calls: active means growth percent below 10; inactive means the rest.

The subject of the experiment is MDA-MB-468 breast. The experiment can be described thus: NCI-60 one-dose screen, 48 h (100 = growth as untreated, 0 = no growth, -100 = all killed). To be noted: 10 µM unless noted.
Take `C#CC(=O)N(c1ccc(OC)cc1OC)C(C(=O)NCC(=O)OCC)c1cccs1` (stereo not given): the growth was 20.2%. As to `Clc1ccc(-c2nc(-c3cccs3)cn3ccnc23)cc1`, the growth was -11.1% (active). To `COc1ccccc1C(=O)CSc1nc(Nc2ccc(S(N)(=O)=O)cc2)c2ccccc2n1` belongs 99.7%; to `CCN(CC)CCOc1ccc(/C(=C(\C)Cc2ccc(OC)cc2)c2ccc(OC(=O)NCc3ccccc3)cc2)cc1`, 43.3%; to `CN(C)CCCOc1cccc(NC2=C(Cl)C(=O)C(Nc3cccc(OCCCN(C)C)c3)=C(Cl)C2=O)c1`, -57.3% (active). As for `CC(=O)c1ccc(Nc2nccc(-c3ccc(Cl)cc3)n2)cc1`, the figure is 76.7%; as for `C=CCn1c(SCC(=O)Nc2cccc(C(=O)/C=C/c3ccc(Cl)cc3)c2)nc2ccccc2c1=O`, 107%; as for `CCN(CC)CC(O)c1cc(-c2ccc(Cl)cc2)nc2c(C)c(Cl)ccc12` (stereo not given), -88.6% (active).

As for `COc1cc(/C=N/NC(=O)c2cn(C3CC3)c3c(OC)c(N4CC5CCCNC5C4)c(F)cc3c2=O)ccc1O` (stereo not given), the growth was 54.8%. As for `c1ccc(C(=NNc2nc3ccccc3o2)c2ccccn2)nc1`, the figure is -27.4% (active). As for `CCOC(=O)Cc1csc2nc(-c3ccccc3)nn12`, the figure is 108%. Consider `Cc1[nH]c(-c2cc(N)ccc2Cl)c2c1C(=O)CCCC2`, for which the growth is -5.42% (active).

For `CSc1nc2c(c(=O)[nH]1)N=C1c3ccccc3C(=O)C1C(c1ccc(F)cc1)N2` (stereo not given), the growth is 21.7%. Consider `COc1ccc(Cc2nnc(Nc3nc4ccccc4s3)s2)cc1`, for which the growth is 92.6%. Turning to `Oc1ccc(-c2[nH]c3ccccc3c2-c2nc3ccccc3o2)cc1`, the growth is 26.1%. As for `Clc1ccc(Oc2ccc(Nc3ncnc4onc(-c5ccccc5)c34)cc2)c(Cl)c1`, the figure is 95.1%. As for `CCC(=O)Sc1ccccc1C(=O)Nc1ccc(Cl)cc1`, the figure is 27%. With `C#CCOc1ccc(/C=N/Nc2nc(-c3cc4cc(Br)cc(Br)c4oc3=O)cs2)cc1`, the growth was 106%.

`CN(N)c1nc2sc3c(c2c(=O)[nH]1)CCCC3`: the growth was 113%. To `O=C(Nc1ccc(C(=O)Nc2ccc(C3=NCCCN3)cc2)cc1)Nc1ccc(C2=NCCCN2)cc1` belongs 66.6%; to `O=C(O)c1ccc2c(c1Sc1ccccc1)C(=O)c1ccccc1C2=O`, 97.9%; to `Cc1cn(-c2cc(F)cc(NC(=O)c3ccc(C)c(Nc4nccc(-c5cccnc5)n4)c3)c2)cn1`, -63.4% (active).

With `CSc1nc2c(c(=O)n1C)CN(Cc1ccccc1)C(=O)CN2`, the growth is 71.3%.

Regarding `COc1ccc(/C=C2\COc3ccc(O)c(O)c3C2=O)c(OC)c1OC`, the growth is 7.7% (active). As to `Cc1cc(N(CCNc2ccnc3cc(Cl)ccc23)Cc2cccs2)nc(Cl)n1`, the growth was -65.2% (active). For the compound `Cc1c(N2CN3C[C@H](C)N4CN(c5c(C)n(C)n(-c6ccccc6)c5=O)CN5C[C@@H](C)N(C2)C3C54)c(=O)n(-c2ccccc2)n1C` (stereo not given in full), the growth was 97.1%.

`COc1ccc(/C=C/C(=O)Nc2ncnc3nc[nH]c23)cc1`: the growth is 95.3%. To `OCc1ccc(N2CCc3cccc(F)c3C2)cc1Cl` belongs -49.9% [0.1 µM] (active); to `Clc1ccc(-c2cnc3nonc3n2)s1`, 49.6%. Consider `CN(C)c1ccc(Cc2cc(-c3ccccc3)nn(C/C(=N/O)c3ccccc3)c2=O)cc1`, for which the growth is 57.1%. As for `O=c1c2cc(F)ccc2sc2c(N3CCCCC3)nc3ccccc3c12`, the growth was 95.6%. As to `COc1ccc(-n2sc(=O)n(Cc3ccc(COC(=O)C(C)c4ccc(CC(C)C)cc4)cc3)c2=O)cc1` (stereo not given), the growth was -46.1% (active). In the case of `CCCCCC[n+]1ccc(SCC(=O)n2ccc3ccccc32)c2ccccc21`, the growth is 4.72% (active). Turning to `O=C(CSCC(=O)N/N=C/c1ccccc1O)N/N=C\c1ccccc1O`, the growth is 15.6%. In the case of `c1ccc(-c2[nH]c3ccccc3c2-c2ccccc2)cc1`, the growth is 84.1%. In the case of `O=C(C[n+]1cccc2cc(Cl)ccc21)c1ccc2c(c1)CCCC2`, the growth was 9.66% (active).

For `CC(=O)O[C@H]1C[C@@]2(C)[C@@H](C[C@@H](O)[C@H]3[C@@]4(C)CC[C@H](N5CCCC5)[C@@H](C)[C@@H]4CC[C@@]32C)/C1=C(\CCC=C(C)C)C(=O)O`, the growth was 94.6%. Take `COC(=O)c1cccc(NC2=CC(=O)C(C)=C(C)C2=O)c1`: the growth is 65.9%.

As to `COc1cccc(-c2nc3occn3c2-c2ccnc(NCCNS(=O)(=O)c3cccc4ccccc34)n2)c1`, the growth is 98.1%. For `O=c1[nH]c(NCc2nnnn2-c2ccc(Br)cc2)nc2sc3c(c12)CCCC3`, the growth was 96.9%.
